Only some compounds are listed: those with a hit (about 12% of all), similar ones and a draw of the others.
L3MBTL1 inh: qHTS Assay for the Inhibitors of L3MBTL1; Lethal(3)malignant brain tumor-like protein 1 (Homo sapiens), Q9Y468; AlphaScreen L3MBTL1–H3K9me1 peptide binding; Potency, µM (series often up to 57.1 µM), for inactives: at the highest dose activity, negative = inhibition, hits mostly inhibitors; hit rate 0.66% among 230,000; AID 485360, 2010; note: % is set by controls: 0 for no effect and ±100 for the full control effect; nearly all actives have a fitted effect of over 60% in size
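AlphaScreen proximity signal between nickel-chelate acceptor and streptavidin donor beads (final 10 ug/mL) reports binding of 50 nM L3MBTL1 to 75 nM biotin-H3 K9me1 peptide; complex incubated with compounds 30 min at room temperature; cefsulodin titration as control.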
G9a inh: qHTS Assay for Inhibitors of Histone Lysine Methyltransferase G9a | hit rate 8.8% among 350,000 | G9a H3K9 monomethylation, AlphaScreen, 2 h | Histone-lysine N-methyltransferase EHMT2 (Homo sapiens), Q96KQ7 | Potency, µM (top dose mostly 102 µM), for the others: at the top dose activity, negative = inhibition, most hits filed as inhibitors | AID 504332, 2011; note: % is set by controls: 0 for no effect and ±100 for the full control effect; nearly all actives have a fitted effect of over 75% in size
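Step 1: enzyme (final 20 nM) with compound, 15 min RT. Step 2: substrate peptide 500 nM and SAM 20 uM, 2 h RT. Step 3: anti-H3K9me1 antibody and AlphaScreen beads, 10 min, then plate read.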
BAZ2B block: qHTS Assay for Inhibitors of BAZ2B | Bromodomain adjacent to zinc finger domain protein 2B (Homo sapiens), Q9UIF8 | Potency, µM (doses to about 114 µM), for the others: top-dose activity change, negative = inhibition, usual class: inhibitors | AID 504333, 2011 | hit rate 4.4% among 360,000 | AlphaScreen BAZ2B-H3K14Ac peptide displacement; note: % is set by controls: 0 for no effect and ±100 for the full control effect; nearly all actives have a fitted effect of over 60% in size
Target sequence (Q9UIF8 whole entry, looked up, the tested form may be a part): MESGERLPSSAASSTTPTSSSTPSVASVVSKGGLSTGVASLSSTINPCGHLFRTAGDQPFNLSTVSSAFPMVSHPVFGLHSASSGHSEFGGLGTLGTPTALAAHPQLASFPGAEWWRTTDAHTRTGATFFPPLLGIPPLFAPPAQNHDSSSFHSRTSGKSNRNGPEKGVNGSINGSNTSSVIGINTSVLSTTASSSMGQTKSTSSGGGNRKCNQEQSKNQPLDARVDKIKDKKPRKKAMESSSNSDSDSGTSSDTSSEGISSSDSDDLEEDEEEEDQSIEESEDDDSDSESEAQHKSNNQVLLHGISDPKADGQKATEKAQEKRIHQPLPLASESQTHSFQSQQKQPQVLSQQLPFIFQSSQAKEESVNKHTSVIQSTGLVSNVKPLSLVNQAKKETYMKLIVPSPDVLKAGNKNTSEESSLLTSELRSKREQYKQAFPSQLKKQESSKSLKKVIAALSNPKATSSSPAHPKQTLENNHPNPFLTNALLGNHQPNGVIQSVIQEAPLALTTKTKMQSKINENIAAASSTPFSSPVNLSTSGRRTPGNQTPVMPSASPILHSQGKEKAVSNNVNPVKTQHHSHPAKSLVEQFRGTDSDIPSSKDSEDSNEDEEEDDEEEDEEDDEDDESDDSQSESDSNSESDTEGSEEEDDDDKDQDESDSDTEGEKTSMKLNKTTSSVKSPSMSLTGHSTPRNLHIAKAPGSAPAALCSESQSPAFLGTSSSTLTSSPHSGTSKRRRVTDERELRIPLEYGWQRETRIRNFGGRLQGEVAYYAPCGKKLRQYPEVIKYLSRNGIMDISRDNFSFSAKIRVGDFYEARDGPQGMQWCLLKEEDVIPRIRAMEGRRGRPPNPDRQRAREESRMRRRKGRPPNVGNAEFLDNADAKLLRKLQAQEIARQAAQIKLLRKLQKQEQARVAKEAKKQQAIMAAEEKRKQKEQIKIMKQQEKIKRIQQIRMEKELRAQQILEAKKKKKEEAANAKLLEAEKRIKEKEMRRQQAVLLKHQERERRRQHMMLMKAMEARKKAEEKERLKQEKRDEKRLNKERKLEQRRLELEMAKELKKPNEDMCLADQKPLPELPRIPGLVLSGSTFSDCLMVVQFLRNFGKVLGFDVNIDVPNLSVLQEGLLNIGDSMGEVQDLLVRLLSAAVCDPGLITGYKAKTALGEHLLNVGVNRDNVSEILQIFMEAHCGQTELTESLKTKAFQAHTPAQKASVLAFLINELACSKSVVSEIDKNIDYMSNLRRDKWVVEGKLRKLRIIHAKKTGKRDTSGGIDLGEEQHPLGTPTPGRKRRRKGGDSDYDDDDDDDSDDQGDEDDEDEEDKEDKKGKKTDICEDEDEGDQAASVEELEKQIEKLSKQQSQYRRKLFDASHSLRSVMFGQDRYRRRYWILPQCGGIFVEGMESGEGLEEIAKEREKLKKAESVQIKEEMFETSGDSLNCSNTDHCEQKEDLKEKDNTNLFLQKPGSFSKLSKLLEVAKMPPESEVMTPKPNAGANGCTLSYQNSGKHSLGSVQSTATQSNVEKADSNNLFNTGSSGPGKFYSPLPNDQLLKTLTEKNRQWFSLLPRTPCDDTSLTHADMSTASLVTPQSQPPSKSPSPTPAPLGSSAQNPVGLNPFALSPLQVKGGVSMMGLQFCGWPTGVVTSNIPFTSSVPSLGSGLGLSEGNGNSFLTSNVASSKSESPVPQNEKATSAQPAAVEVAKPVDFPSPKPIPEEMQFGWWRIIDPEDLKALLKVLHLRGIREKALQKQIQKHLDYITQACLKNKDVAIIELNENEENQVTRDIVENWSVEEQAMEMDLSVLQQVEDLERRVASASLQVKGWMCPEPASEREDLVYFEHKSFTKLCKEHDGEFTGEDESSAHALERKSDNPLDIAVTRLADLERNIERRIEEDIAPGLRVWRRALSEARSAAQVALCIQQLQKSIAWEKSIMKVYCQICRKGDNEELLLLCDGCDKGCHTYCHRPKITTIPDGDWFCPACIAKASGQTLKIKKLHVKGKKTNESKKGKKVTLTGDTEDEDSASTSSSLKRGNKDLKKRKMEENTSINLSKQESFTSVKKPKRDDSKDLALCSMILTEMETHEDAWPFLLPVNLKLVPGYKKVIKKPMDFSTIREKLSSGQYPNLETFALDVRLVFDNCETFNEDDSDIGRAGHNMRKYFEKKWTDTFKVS
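AlphaScreen displacement of biotin-H3(5-23)K14Ac peptide (50 nM final) from BAZ2B (50 nM final) in PBS pH 7.4, 0.01% Tween-20; complex preformed 30 min RT, then compounds (top 110 uM) 30 min RT, beads 20 min dark.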
HP1b binding inh: HTS for Inhibitors of HP1-beta Chromodomain Interactions with Methylated Histone Tails | hit rate 0.56% among 390,000 | AlphaScreen HP1-beta / biotin-H3K9me3 peptide binding | Chromobox protein homolog 1 (Homo sapiens), P83916 | Potency, µM (series often up to 114 µM), for inactives: at the highest dose activity change, negative = inhibition, actives largely listed as inhibitors; note: nearly all actives have a fitted effect of over 70% in size
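HP1-beta protein (50 nM final) preincubated 30 min at room temperature with biotinylated H3(1-18)K9me3 peptide (50 nM) in PBS pH 7.4, 0.01% Tween-20, then compound added for 30 min. AlphaScreen streptavidin donor/nickel chelate acceptor beads (10 ug/mL final), 30 min dark, luminescence read.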
JMJD2A Tudor: qHTS Assay for Inhibitors of JMJD2A-Tudor Domain; Lysine-specific demethylase 4A (Homo sapiens), O75164; AlphaScreen JMJD2A-Tudor / H3K4me3 peptide binding; Potency, µM (series often up to 114 µM), inactives show at the highest dose activity change, negative = inhibition, usual class: inhibitors; hit rate 4.4% among 390,000; AID 504339, 2011; note: % is set by controls: 0 for no effect and ±100 for the full control effect; nearly all actives have a fitted effect of over 50% in size
Sfp inh: qHTS Assay for Inhibitors of Bacillus subtilis Sfp phosphopantetheinyl transferase (PPTase); hit rate 3.5% among 310,000; Potency, µM, for the others: largest response in the series, negative = inhibition, hits mostly inhibitors; Biochemical Sfp PPTase activity, qHTS; 4'-phosphopantetheinyl transferase ffp (Bacillus subtilis), Q9F4F7; AID 1490, 2009;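 note: the enzyme is Sfp with the accession as filed and its product quenches rhodamine fluorescence; 0% = enzyme reaction without inhibitor and -100% = no enzyme wells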
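After 15 min at room temperature with compound, 15 nM Sfp received 5 uM rhodamine-CoA plus 12.5 uM BHQ-2-ybbR (50 mM Hepes pH 7.6, 10 mM MgCl2). Rate came from the fluorescence difference over 30 min, ex 525/em 598 nm.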
* hit, by the source's call; ? = inconclusive; nt = not tested or not shown; [ ] = another dose, or the depositor's remark. Calls come from the whole dose curve; as a rule, active = well fitted curve in the direction sought with a large enough effect; inconclusive = small, poorly fitted or top-dose-only effect, or another doubt; inactive = no such curve, though single readings can be large; an effect the other way counts as inactive or inconclusive. Potency is the fitted concentration of half-maximal effect.

SMILES	L3MBTL1 inh	G9a inh	BAZ2B block	HP1b binding inh	JMJD2A Tudor	Sfp inh
CC(C)(C)c1ccc(CN2CCN([C@H](c3ccccc3)c3ccc(Cl)cc3)CC2)cc1	nt	?	nt	nt	nt	-4.6%
CN1c2c(nc(N)[nH]c2=O)NCC1CNc1ccc(C(=O)NC(CCC(=O)O)C(=O)O)cc1 (stereo not given)	nt	6.0%[12.7 µM]	nt	nt	nt	8.3%
O=C(c1ccc2c(c1)CCCC2)N1CCN(c2nc3ccc(F)cc3s2)CC1	nt	-47.8%[59 µM]	-0.5%	41.1%	-17.5%	nt
Cn1c(=O)oc2cc(S(=O)(=O)N3CCCC(C(=O)N4CC=C(c5ccccc5)CC4)C3)ccc21 (stereo not given)	-0.6%	50.1µM*	6.2%	nt	nt	20.1%
Cc1cccc(CNc2ncnc3ccc(-c4ccc(C(=O)N(C)C)cc4)cc23)c1	nt	nt	nt	nt	nt	4.5%
COc1cc(Cl)c(C)cc1NC(=O)CSc1sc2c(O)cc(=O)[nH]c2c1C#N	nt	?	39.8µM*	0.8%	56.2µM*	?
CCOc1ccc(S(=O)(=O)Nc2ccn(C)n2)cc1	-0.6%	1.6%[12.7 µM]	9.3%	26.7%	-9.8%	nt
COC(=O)c1ccccc1NC(=O)c1cccc(NC(=O)C(C)C)c1	7.4%	?	-1.9%	34.4%	-11.7%	13.5%
CC1CN(c2ccc([N+](=O)[O-])c(NCCOc3ccc(Cl)cc3)c2)CC(C)N1 (stereo not given)	-18.7%	44.7µM*	11.2µM*	?	31.6µM*	?
O=C1C2Sc3[nH]c(=O)sc3C(c3ccccc3)C2C(=O)N1c1ccccc1 (stereo not given)	9.6%	-3.7%[0.501 µM]	?	3.9%	-33.2%	79.4µM*
CCc1ccc(-c2csc(NC(=O)Oc3ccccc3)n2)cc1	-0.8%	44.7µM*	-33.1%	-5.9%	-30.8%	14.6%
CCOCC(O)COc1ccc(NC(=O)CC[S+](C)C)cc1 (stereo not given)	nt	-8.0%[12.7 µM]	nt	nt	nt	14.4%
O=C(CSc1cn(CCNC(=O)c2cccc(C(F)(F)F)c2)c2ccccc12)Nc1ccc2c(c1)OCCO2	nt	?	-30.1%	26.8%	-24.3%	nt
COc1ccc(-c2cc(C(F)F)n3ncc(C(=O)N4CCc5ccccc54)c3n2)cc1	-13.6%	nt	?	?	20µM*	-15.6%
Cc1sc(NC(=O)Cc2ccc3c(c2)OCO3)nc1-c1ccc2c(c1)CCN2C(=O)c1ccc(F)cc1	-14.2%	39.8µM*	-9.7%	-18.7%	?	-9.9%
CCn1c(SCC(=O)Nc2ccccc2OC)nc(O)cc1=O	nt	10.5%	-5.4%	39.1%	-1.0%	-7.2%
Oc1ccc(Br)cc1C1C=C(c2ccc3c(c2)OCO3)NC(c2ccc(F)c(Br)c2)N1 (stereo not given)	nt	nt	nt	23.5%	?	nt
CN(Cc1ccco1)c1ncnc2ccc(-c3ccc4c(c3)OCCO4)cc12	-4.6%	1.9%[12.7 µM]	-30.3%	nt	nt	nt
O=C(NCc1cc([N+](=O)[O-])ccc1O)c1cccnc1Sc1ccccc1	nt	1.5%	?	30.4%	-4.8%	0.7%
CCC1(CC)C(=O)N(c2ccccc2)C(=N)N(c2ccccc2)C1=O	nt	nt	nt	40.1%	2.1%	nt
O=c1/c(=C/c2cn(-c3ccccc3)nc2-c2ccc(F)cc2)sc2nc3ccccc3n12	0.5%	-0.7%[59 µM]	2.1%	nt	nt	3.3%
O=S1(=O)C2CC3C=CC2(CN1Cc1ccccc1)O3 (stereo not given)	nt	nt	nt	44.4%	-15.2%	2.6%
Cc1nc2nc[nH]n2c(=O)c1NS(=O)(=O)c1ccc(Br)cc1	nt	3.7%[59 µM]	-1.3%	22.2%	-15.1%	nt
CCC(C)NC(=O)CSc1nnc(-c2cc(OC)c(OC)c(OC)c2)c(-c2cc(OC)c(OC)c(OC)c2)n1 (stereo not given)	nt	-26.9%	17.0%	38.3%	-13.7%	2.5%
CCOC(=O)c1c(-c2ccsc2)csc1N	-5.4%	47.9%[59 µM]	15.1%	-22.1%	?	56.2µM*
SMILES	L3MBTL1 inh	G9a inh	BAZ2B block	HP1b binding inh	JMJD2A Tudor	Sfp inh
CCOc1ccc(NC(=O)COC(=O)Cc2ccc(S(=O)(=O)N3CCOCC3)s2)cc1	nt	39.8µM*	?	8.1%	-31.4%	6.5%
Cc1c(CCOC(=O)c2cc([N+](=O)[O-])cc([N+](=O)[O-])c2)sc[n+]1CC(=O)c1ccc(Br)cc1	?	2.51µM*	50.1µM*	-34.2%	?	?
COc1cc(C2C(C(=O)OC(C)C)=C(C)N=C3SCCC(=O)N32)ccc1OCc1ccccc1 (stereo not given)	nt	-47.1%[59 µM]	?	23.0%	-27.5%	nt
O=C1C(Cl)=C(Nc2ccccc2O)C(=O)N1CCc1ccccc1	-14.7%	3.16µM*	31.6µM*	?	50.1µM*	11.2µM*
COc1ccc(NC(=S)N2c3ccccc3CC2C)cc1OC (stereo not given)	?	50.1µM*	-36.7%	-4.8%	-28.4%	7.1%
O=C(NC(=S)NNC(=O)c1ccco1)c1ccc(F)cc1	nt	12.6µM*	1.0%	55.2%	-0.4%	-11.9%
O=C1CC(NCC2CCCO2)C(=O)N1c1ccc(F)cc1 (stereo not given)	-2.5%	50.1µM*	-8.1%	23.6%	-17.9%	-16.0%
COc1ccccc1CCNC(=O)C1CCC(=O)N(C2CCCCCC2)C1 (stereo not given)	nt	-2.2%	3.3%	7.4%	-7.3%	12.6%
Cc1cccc(-c2nsc(SCC(=O)Nc3nccs3)n2)c1	-3.1%	10µM*	-5.3%	-8.1%	?	50.1µM*
O=C(c1ccncc1)N1CCC2(CCCN(Cc3nccs3)C2)CC1	nt	-9.5%[12.7 µM]	nt	nt	nt	2.1%
CCc1nn2cc(C(=O)c3cc(C)ccc3O)cnc2c1-c1ccc(F)cc1	2.8%	44.7µM*	?	15.1%	?	-0.5%
Cc1ccc(N=CC2=C(O)CC(C)(C)CC2=O)nc1	nt	?	13.3%	36.6%	-6.2%	5.0%
CCOC(=O)c1c(-c2ccc(C)o2)csc1NC(=O)CSc1nnc(C)s1	-0.9%	?	-6.7%	-2.2%	-32.1%	22.4µM*
CN(C)c1ccc(C=c2c3ccccc3n3c2c2ccccc2[n+]3C)cc1	nt	nt	nt	12.6µM*	15.8µM*	nt
CN(C(=O)CN1C(=O)/C(=C/c2ccccc2Cl)SC1=S)C1CCS(=O)(=O)C1 (stereo not given)	nt	26.2%[59 µM]	-20.5%	-6.1%	?	-15.0%

Screens as filed in PubChem.
